hgDAF-12 ag: H. glycines DAF-12 receptor agonists, primary screen, cell-based, luminescence, HEK293, GAL4 fusion, UAS-luciferase; Nuclear hormone receptor DAF-12 (Heterodera glycines), GAL4 fusion; HEK293 GAL4-hgDAF12 UAS-luciferase reporter, agonist luminescence; normalized to butyrate control; activation, % at 6.8 µM; actives 1.8% (n = 370,000);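 active = activation above a cutoff set at the mean of all screened compounds plus 3 SD, cut at about 10% in these data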;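 note: 0% = DMSO wells and 100% = sodium butyrate wells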
ssDAF-12 act: S. stercoralis DAF-12 nuclear receptor activators, primary screen, cell-based, luminescence, HEK293, GRIP1 co-expression, lit1-tk-luc; Nuclear hormone receptor DAF-12 (Strongyloides stercoralis); actives 1% (n = 370,000); activation, % at 6.8 µM; HEK293 ssDAF-12/GRIP1 lit1-tk-luc reporter; % of 3 µM dafachronic acid response;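 active = activation above the mean over all tested compounds plus 3 SD, cut at about 0.9% in these data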;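 note: 0% = DMSO-only wells and 100% = 3 µM delta7-dafachronic acid wells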
hcDAF12 agonist: H. contortus DAF-12 nuclear receptor activators, primary screen, cell-based, luminescence, HEK293, lit1-tk-luc reporter | HEK293 hcDAF-12 lit1-tk-luc reporter; 0% DMSO, 100% Δ7-dafachronic acid | activation, % at 6.8 µM | actives 1.4% (n = 370,000) | AID 652067, 2013;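 active = activation above the mean of all tested compounds plus 3 SD, cut at about 5.5% in these data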;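 note: 100% = response to 3 µM Δ7-dafachronic acid high control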
DAX1 inh-1: DAX1 (NR0B1) inhibitors, primary screen, cell-based, HEK293, Gal4-DAX1, luciferase luminescence | Nuclear receptor subfamily 0 group B member 1 (Homo sapiens), P51843 | HEK293 Gal4-DAX1 luciferase reporter | inhibition, % at 6.75 µM | actives 0.99% (n = 340,000);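 active = inhibition above the mean over all tested compounds plus 3 SD, cut at about 4.2% in these data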;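 note: 0% = DAX1-transfected cells with DMSO and 100% = empty-vector control cells with DMSO; inhibition shows as a rise in luminescence from relieved DAX1 repression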
Target sequence (P51843 207-470 limits assumed): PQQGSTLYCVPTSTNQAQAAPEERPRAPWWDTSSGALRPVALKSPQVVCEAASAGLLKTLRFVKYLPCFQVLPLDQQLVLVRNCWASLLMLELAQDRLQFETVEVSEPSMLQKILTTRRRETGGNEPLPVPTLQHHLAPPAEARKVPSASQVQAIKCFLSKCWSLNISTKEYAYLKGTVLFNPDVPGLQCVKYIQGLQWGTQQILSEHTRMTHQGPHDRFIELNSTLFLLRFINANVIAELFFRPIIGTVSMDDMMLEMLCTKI
DAX1 inh-2: DAX1 (NR0B1) inhibitors on StAR promoter, primary screen, cell-based, luminescence, SF-1 (NR5A1), full-length DAX-1 | HEK293T StAR-luciferase reporter, SF-1/DAX-1 repression relief | inhibition, % at 6.8 µM | actives 1.1% (n = 370,000) | AID 652010, 2013;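 active = inhibition above the mean over all tested compounds plus 3 SD, cut at about 3.6% in these data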;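 note: 0% = DAX-1 cells with DMSO and 100% = cells lacking DAX-1 with DMSO; higher inhibition means more luminescence from relief of DAX-1 repression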
Starred values were filed as active, the others as inactive; nt = no result given. A selection: hits, their analogues and other compounds. The true share with any hit is near 4.1%.

SMILES	hgDAF-12 ag	ssDAF-12 act	hcDAF12 agonist	DAX1 inh-1	DAX1 inh-2
Fc1c(F)c(F)c(N/N=C/c2c[nH]c3ccccc23)c(F)c1F	-1.8	-0.6	6.3*	0.1	0.1
O=C1N=C(N2CCOCC2)S/C1=C\c1ccc(-c2ccccc2Cl)o1	-2.3	-1.1	1.6	0.1	-0.6
O=C(Nc1nc2ccccc2n1CCN1CCOCC1)c1ccc(Cl)cc1	3.2	0.6	2.1	0.1	-0.1
CC1(C)C/C(=N\O)C(C(O)c2cccc([N+](=O)[O-])c2)C(C)(C)N1 (centres undefined)	1.2	-0.3	-1.8	6.2*	0.1
COc1ccc(C(=O)NCCc2c[nH]c3ccccc23)cc1	10.2	-0.2	0.3	3.3	0.5
CN1CCC(=NNC(=O)c2cc(-c3ccc(Cl)cc3)n[nH]2)CC1	7.5	-1.7	-1.3	1.3	1.3
Cc1c2cnccc2c(C)c2c1oc1ccccc12	11.1*	-0.9	1.9	2.1	1.0
C=CCn1c(SCC(=O)c2ccc(F)cc2)nnc1-c1ccc2c(c1)OCO2	-3.4	1.3*	-1.7	0.3	-0.7
O=C(Nc1cc(Cl)ccc1N1CCOCC1)c1ccc(Br)o1	0.6	-0.7	0.5	-0.1	-0.5
Cc1nc2ccccc2nc(C)c1=NOCc1ccc(C#N)cc1	11.4*	0.3	4.1	1.9	1.9
Cc1cnc(NC(=O)CCN2C(=O)C3CCCCC3C2=O)s1 (centres undefined)	1.6	-1.3	-0.8	6.7*	0.3
COc1ccc(C2Nc3ccccc3C(=O)N2Cc2ccccc2)cc1COc1ccc(NC(C)=O)cc1 (centres undefined)	-6.1	-1.6	-2.5	nt	nt
COCCNC(=S)N(C)[C@H]1C[C@H]2c3[nH]c4c(-c5cccc(C)c5)cccc4c3CCN2C[C@H]1[C@H](C)O	1.3	-1.5	-2.6	nt	-1.1
CCS(=O)(=O)n1nc(-c2ccccc2)cc1N	-1.2	-0.7	-1.6	0.6	0.7
N/C(=N\OC(=O)c1ccccc1[N+](=O)[O-])c1ccccn1	10.5*	0.6	3.4	-0.5	0.7
COC(=O)C1=C(NC(=O)c2ccc(C)cc2)CCS1	3.7	1.9*	3.9	-0.4	0.6
c1csc(CNc2ncnc3ccc(-c4ccc5c(c4)OCO5)cc23)n1	1.4	-0.6	1.9	nt	nt
CCOC(=O)c1nnn(CC(=O)N2N=C(c3ccccc3)CC2c2ccccc2)c1C(=O)OCC (centres undefined)	-0.6	-0.8	-0.3	5.1*	0.1
CC1(c2cccc(Br)c2)NC(=O)N(CC(=O)Nc2cccnc2Cl)C1=O (centres undefined)	0.9	-1.0	1.1	-0.7	3.7*
C/C(=N\NC(=O)c1ccc2c(c1)OCO2)c1ccc2c(c1)OCO2	3.8	-1.1	0.1	2.5	-0.1
COc1ccc(C2=NCCn3nc4cc([N+](=O)[O-])ccc4c32)cc1	1.1	-0.8	5.8*	-0.6	0.8
COc1ccc(OCCN2C(=O)c3ccccc3C2=O)cc1	2.6	-1.1	-1.3	-1.0	0.7
COc1ccc(C(=O)COC(=O)CNC(=O)c2cc(OC)cc(OC)c2)cc1	-2.9	-1.3	-1.6	-1.4	0.1
O=C(COC(=O)c1ccccc1)NC12CC3CC(CC(C3)C1)C2	0.9	-0.8	0.7	1.1	2.5
O=C(CN1CCN(S(=O)(=O)c2ccc(Br)cc2)CC1)c1ccc(O)c(O)c1	1.0	-1.3	5.9*	0.8	0.4
SMILES	hgDAF-12 ag	ssDAF-12 act	hcDAF12 agonist	DAX1 inh-1	DAX1 inh-2
CCOC(=O)[C@@]12CN(C(=O)OC(C)(C)C)CC=C1N(Cc1ccc(OC)cc1)C(=O)[C@H]2CC(=O)NCc1ccccc1	-3.3	-1.6	0.1	nt	-0.9
COc1ccc(OC)c(NC(=O)O[C@@H]2CC[C@@]34CCCN3C(=O)CCC[C@H]4C2)c1	4.2	-0.6	-1.0	nt	nt
O=C1c2ccccc2-c2nnc(-c3ccc(O)cc3)cc21	11.1*	-0.3	5.9*	-0.6	2.8
Cc1ccc(-c2cc3c(nn2)-c2ccccc2C3=O)cc1	9.8	0.1	6.3*	-7.0	0.8
COc1ccc(C2C(C(=O)N3CCN(c4ccccc4C)CC3)CC(=O)N2c2ccc(OC)cc2)cc1 (centres undefined)	-5.9	-2.1	-3.7	nt	-2.1
CCN(c1ccc(NC(=O)COC(=O)c2ccc3ccccc3n2)cc1)C(C)C	4.7	0.9*	4.6	-0.6	0.5
N/C(=N\OC(=O)C12CC3CC(CC(C3)C1)C2)c1ccccn1	10.9*	-0.8	3.9	0.5	1.8
CC1CCCN(C(=O)CSCC(=O)Nc2nc(-c3cccs3)cs2)C1 (centres undefined)	2.9	0.0	6.4*	-0.1	1.2
Cc1ccc(NC(=O)CSc2ncccn2)cc1F	1.6	-1.6	-0.6	5.7*	-1.4
COC(=O)[C@]12C[C@H](CC(=O)NCCCCc3ccccc3)C(=O)N(Cc3ccc(Cl)cc3Cl)C1=C[C@H](C1CCCC1)O[C@@H]2C	-0.4	-0.3	-1.4	nt	-0.7
Oc1ccc(/C=N/N2CCOCC2)c(O)c1O	4.5	-1.8	-0.1	6.2*	-0.5
O=C(Nc1nnc(-c2ccco2)o1)C1CCCCC1	0.3	-0.8	-1.3	0.6	-0.3
CN1CCN(C(=O)CNc2ccc(C(F)(F)F)cc2[N+](=O)[O-])CC1	2.5	-0.1	5.8*	-0.3	0.2
O=C(COC(=O)/C=C/c1ccccc1)Nc1cccnc1Cl	1.8	-0.6	0.2	-0.5	-3.4
CN(C)c1ccc(N=Nc2ccccc2C(=O)OCC(=O)N2CCCC2)cc1	3.7	-2.0	-1.1	0.0	0.1
CNc1nc(Cl)nc2c1ncn2-c1ccccc1	3.9	-1.1	0.4	4.6*	-0.7
c1ccc(COc2ccc(OCCN3CCCCC3)cc2)cc1	-0.7	-0.8	6.0*	-0.7	0.1
CCCCS(=O)(=O)N1C2=NC3=C(C(=O)N(CCOC)C3=O)C3N(C)c4ccccc4[C@]23C[C@H]1CO (some centres undefined)	-3.1	-1.3	-0.5	nt	0.2
CC1NC(=O)c2cc3ccccc3cc2-n2c1nc1cc(Cl)ccc1c2=O (centres undefined)	1.8	1.1*	3.0	1.4	-1.3
CCOC(=O)C1CCN(C(=O)C(C)Sc2ccc(Cl)cc2)CC1 (centres undefined)	3.0	-1.1	-1.4	4.7*	-0.5
O=C(Nc1ccc(S(=O)(=O)Nc2nccs2)cc1)C1=NN(c2ccccc2)C(=O)CC1	-1.1	1.2*	3.9	0.5	1.0
N#C/C(=C\c1ccccc1)C(=O)Nc1ccccn1	2.1	-0.9	-0.1	1.4	0.1
C/C(=N\NC=O)c1ccncc1	1.4	-0.7	-0.3	5.0*	-0.5
C=CCn1c(SCCOC)nc2c1c(=O)[nH]c(=O)n2C	-3.3	-1.2	6.5*	1.0	1.6
